Measurements: PubChem BioAssay

Key:
PEG-3 [1] = biological target: PEG-3 (UniProt Q6IN02); experiment: inhibition of PEG-3 promoter-driven reporter – cell-based, HeLa, luciferase, CREF/GAPDH counter-screen panel, dose response (AID 624167); settings: CREF/GAPDH counter-screens; HeLa PEG-Prom luciferase reporter, overnight, run 1, dose range 1, at 100 µM (top of the series) unless noted
PEG-3 [2] = biological target: PEG-3 (UniProt Q6IN02); experiment: as above; settings: CREF/GAPDH counter-screens; HeLa PEG-Prom luciferase reporter, overnight, run 2, dose range 1, at 100 µM (top of the series) unless noted

PEG-3, sequence (Q6IN02 whole entry, looked up): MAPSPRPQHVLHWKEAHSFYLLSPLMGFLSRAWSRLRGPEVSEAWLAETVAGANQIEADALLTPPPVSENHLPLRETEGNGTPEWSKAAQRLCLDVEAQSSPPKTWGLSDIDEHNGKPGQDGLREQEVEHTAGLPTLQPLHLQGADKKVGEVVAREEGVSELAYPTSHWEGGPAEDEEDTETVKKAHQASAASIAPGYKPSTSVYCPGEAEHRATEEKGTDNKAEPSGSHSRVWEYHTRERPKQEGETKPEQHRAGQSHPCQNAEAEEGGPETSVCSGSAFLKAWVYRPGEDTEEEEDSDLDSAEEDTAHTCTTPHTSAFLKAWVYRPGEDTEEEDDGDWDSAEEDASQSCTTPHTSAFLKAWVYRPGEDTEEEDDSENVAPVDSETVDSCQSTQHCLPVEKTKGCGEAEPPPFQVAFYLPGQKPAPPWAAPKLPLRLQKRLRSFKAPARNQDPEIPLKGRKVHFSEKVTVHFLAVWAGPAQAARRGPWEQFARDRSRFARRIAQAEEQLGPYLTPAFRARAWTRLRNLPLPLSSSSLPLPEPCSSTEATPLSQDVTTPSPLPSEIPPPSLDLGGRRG

Structure (SMILES) | inhibition (PEG-3 [1]) | inhibition (PEG-3 [2])
CCCCCCC=C1CCC(CN2CCCC2)C1=O (stereo not given) | 98.4% | 101%
NC(N)=N/N=C/c1ccc(Cl)cc1Cl | 97.7% | 99.1%
CN(C)S(=O)(=O)c1cccc(NC(=O)CSc2cccc3cccnc23)c1 | 99.3% | 101%
O=C(Nc1ccccc1N1CCOCC1)c1cc(-c2ccncc2)nc2ccccc12 | 93.7% | 88%
COc1cc(C=NO)nc(-c2ccccn2)c1 | 71.9% | 73.1%
COc1cc(NC(=O)Nc2nc(C(N)CCc3ccccc3)cs2)cc(OC)c1OC (stereo not given) | 99.2% | 97.7%
CC1(C)CC(NCCN2CCN(C3=CC(=C(C#N)C#N)CC(C)(C)C3)CC2)=CC(=C(C#N)C#N)C1 | 19.6% | 44%
Cc1ccc(NS(=O)(=O)c2cc3c4c(cccc4c2)C(=O)NC3=O)cc1C | 71.4% | 66.9%
CC(=O)Nc1cccc(-c2ccnc3c2CC(C)(C(=O)Nc2cccc(C(F)(F)F)c2)O3)c1 (stereo not given) | 92.6% | 88.4%
CNCC[C@@H](Oc1ccc(C(F)(F)F)cc1)c1ccccc1 | 98.7% | 100%
CCN(CC)CCNC(=O)c1ccc(NC(=O)c2cccc(S(=O)(=O)N(C)C3CCCCC3)c2)cc1 | 100% | 102%
CCC(C)NCCOCCOc1ccc(Cl)c2ccccc12 (stereo not given) | 102% | 98.8%
OC[C@@H]1[C@@H](c2ccc(Cl)cc2)C(c2cccc(Cl)c2)=NN1c1ccccc1 | 102% | 101%
O=C(CN1CCCC1)Nc1ccc(-c2nc3cc(NC(=O)CN4CCCC4)ccc3o2)cc1 | 98.9% | 102%
c1ccc(C[C@H]2CNCCN2CCCCC2CCCCC2)cc1 | 102% | 101%
